# Data published in paper PMC7862700, “An all-to-all approach to the identification of sequence-specific readers for epigenetic DNA modifications on cytosine”.
# What was measured:
# Assay in all cases: DAPPL (digital affinity profiling via proximity ligation, sequencing); 10 mM Tris-HCl pH 7.5, 50 mM NaCl, 1 mM DTT, 4% glycerol, room temperature, 30 min; GST-TFs on glutathione beads, 16-mer random dsDNA library, 0.1% formaldehyde crosslink after washing; high values mean tight binding
# Conditions in all cases: protein: recombinant; tags: N-terminal GST; dsDNA, one strand shown
# FLI1 = molecular target: T1, FLI1 (Homo sapiens, UniProt Q01543 1-452)
# T1 sequence: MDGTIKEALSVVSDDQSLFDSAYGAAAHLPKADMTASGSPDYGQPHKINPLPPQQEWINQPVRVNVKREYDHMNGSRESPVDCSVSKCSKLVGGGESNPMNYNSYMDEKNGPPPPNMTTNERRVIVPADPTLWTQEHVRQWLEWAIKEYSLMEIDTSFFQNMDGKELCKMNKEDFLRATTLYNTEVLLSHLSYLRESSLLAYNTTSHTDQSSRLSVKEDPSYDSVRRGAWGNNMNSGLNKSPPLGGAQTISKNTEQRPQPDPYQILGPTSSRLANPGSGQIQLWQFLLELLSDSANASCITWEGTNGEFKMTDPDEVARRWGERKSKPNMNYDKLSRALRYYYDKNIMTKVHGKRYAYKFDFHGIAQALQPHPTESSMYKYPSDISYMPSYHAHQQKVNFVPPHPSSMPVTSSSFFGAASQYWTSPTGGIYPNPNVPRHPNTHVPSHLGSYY
# Outline: (§1)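 Pools were built from human transcription factors expressed in yeast as GST fusions, captured on glutathione beads and DNA-barcoded, along with a tag-only sample. Incubation with 200 nmole of a 16-mer random double-stranded DNA library lasted 30 min at room temperature in Tris/NaCl/DTT/glycerol buffer, and was followed by washing, 0.1% formaldehyde crosslinking, proximity ligation, PCR amplification and Illumina NextSeq500 sequencing. Binding signal is the quotient of each hexamer's read frequency for a factor and its frequency for the tag-only sample.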
# ELK1 = molecular target: T2, ELK1 (Homo sapiens, UniProt P19419 1-428)
# T2 sequence: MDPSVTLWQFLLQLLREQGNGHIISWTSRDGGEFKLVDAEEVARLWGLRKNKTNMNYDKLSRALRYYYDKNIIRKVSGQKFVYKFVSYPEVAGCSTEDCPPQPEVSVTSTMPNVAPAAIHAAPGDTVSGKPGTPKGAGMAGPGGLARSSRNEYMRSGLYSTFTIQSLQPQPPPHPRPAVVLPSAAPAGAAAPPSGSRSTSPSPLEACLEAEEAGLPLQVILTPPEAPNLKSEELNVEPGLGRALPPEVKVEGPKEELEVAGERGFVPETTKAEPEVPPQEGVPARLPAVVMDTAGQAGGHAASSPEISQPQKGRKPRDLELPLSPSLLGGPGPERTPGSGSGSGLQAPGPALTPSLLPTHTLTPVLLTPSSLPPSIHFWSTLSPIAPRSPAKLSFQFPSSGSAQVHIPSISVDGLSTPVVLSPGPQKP
# Outline: as §1
# GABPA = molecular target: T3, GABPA (Homo sapiens, UniProt Q06546 1-454)
# T3 sequence: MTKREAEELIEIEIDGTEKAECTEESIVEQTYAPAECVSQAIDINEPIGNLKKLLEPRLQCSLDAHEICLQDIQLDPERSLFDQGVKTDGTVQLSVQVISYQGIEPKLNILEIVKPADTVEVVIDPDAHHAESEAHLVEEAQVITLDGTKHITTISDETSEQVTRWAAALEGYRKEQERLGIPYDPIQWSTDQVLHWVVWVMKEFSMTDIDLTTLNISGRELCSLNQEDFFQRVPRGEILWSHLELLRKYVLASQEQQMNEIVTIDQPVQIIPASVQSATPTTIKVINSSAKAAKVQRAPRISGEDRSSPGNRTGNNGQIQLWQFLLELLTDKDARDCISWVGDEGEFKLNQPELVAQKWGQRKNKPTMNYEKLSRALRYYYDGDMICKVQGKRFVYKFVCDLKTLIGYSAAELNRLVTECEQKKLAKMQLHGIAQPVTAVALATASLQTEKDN
# Outline: as §1
# ERG = molecular target: T4, ERG (Homo sapiens, UniProt P11308 1-479)
# T4 sequence: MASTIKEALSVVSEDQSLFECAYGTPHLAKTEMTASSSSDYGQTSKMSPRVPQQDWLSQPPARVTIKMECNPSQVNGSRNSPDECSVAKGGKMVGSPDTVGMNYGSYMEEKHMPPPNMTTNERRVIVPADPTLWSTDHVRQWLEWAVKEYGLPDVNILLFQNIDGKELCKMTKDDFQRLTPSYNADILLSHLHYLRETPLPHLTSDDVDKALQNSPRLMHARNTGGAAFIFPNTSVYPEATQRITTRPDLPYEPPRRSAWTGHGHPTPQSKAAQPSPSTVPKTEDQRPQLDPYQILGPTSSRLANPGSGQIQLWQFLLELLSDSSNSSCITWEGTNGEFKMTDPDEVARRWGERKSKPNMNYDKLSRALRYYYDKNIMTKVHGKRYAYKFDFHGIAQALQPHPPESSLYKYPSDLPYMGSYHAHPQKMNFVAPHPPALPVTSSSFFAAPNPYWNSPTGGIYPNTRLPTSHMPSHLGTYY
# Outline: as §1
# ELF1 = ELF1 (Homo sapiens, UniProt P32519 1-619)
# Outline: as §1
# EHF = molecular target: T5, EHF (Homo sapiens, UniProt Q9NZC4 1-300)
# T5 sequence: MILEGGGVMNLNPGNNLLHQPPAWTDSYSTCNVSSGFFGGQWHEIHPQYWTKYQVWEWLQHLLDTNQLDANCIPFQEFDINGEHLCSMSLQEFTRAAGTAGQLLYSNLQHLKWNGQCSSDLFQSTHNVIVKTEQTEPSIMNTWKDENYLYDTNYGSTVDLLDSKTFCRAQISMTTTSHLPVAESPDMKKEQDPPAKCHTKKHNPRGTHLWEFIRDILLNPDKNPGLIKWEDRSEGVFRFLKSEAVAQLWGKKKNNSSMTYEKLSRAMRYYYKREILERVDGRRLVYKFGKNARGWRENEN
# Outline: as §1
# SPI1 = SPI1 (Homo sapiens, UniProt P17947 1-270)
# Outline: as §1
# SPIB = SPIB (Homo sapiens, UniProt Q01892 1-262)
# Outline: as §1
# ETV5 = ETV5 (Homo sapiens, UniProt P41161 1-510)
# Outline: as §1
# ELF4 = ELF4 (Homo sapiens, UniProt Q99607 1-663)
# Outline: as §1
# ETV2 = molecular target: T6, ETV2 (Homo sapiens, UniProt O00321 1-342)
# T6 sequence: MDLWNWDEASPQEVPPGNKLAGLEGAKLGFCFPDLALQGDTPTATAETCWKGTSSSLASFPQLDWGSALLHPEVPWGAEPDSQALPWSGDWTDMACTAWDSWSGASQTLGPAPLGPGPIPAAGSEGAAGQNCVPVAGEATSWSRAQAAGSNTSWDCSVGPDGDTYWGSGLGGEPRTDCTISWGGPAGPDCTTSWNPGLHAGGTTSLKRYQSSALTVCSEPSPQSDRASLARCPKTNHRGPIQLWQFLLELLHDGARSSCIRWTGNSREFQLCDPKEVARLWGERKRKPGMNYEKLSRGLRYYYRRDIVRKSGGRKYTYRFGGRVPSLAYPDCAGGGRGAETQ
# Outline: as §1
# ELF3 = molecular target: T7, ELF3 (Homo sapiens, UniProt P78545 1-371)
# T7 sequence: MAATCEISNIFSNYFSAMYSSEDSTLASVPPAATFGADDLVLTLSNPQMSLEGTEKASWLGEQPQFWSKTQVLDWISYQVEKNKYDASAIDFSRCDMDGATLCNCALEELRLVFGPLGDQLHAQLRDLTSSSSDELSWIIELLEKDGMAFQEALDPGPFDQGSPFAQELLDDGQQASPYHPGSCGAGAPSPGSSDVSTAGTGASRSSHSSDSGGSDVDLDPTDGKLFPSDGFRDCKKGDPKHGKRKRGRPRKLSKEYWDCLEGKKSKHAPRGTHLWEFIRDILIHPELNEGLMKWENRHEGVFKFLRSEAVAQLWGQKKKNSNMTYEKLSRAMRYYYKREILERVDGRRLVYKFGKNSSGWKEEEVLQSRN
# Outline: as §1
# ETV1 = ETV1 (Homo sapiens, UniProt P50549 1-477)
# Outline: as §1
# ETS2 = molecular target: T8, ETS2 (Homo sapiens, UniProt P15036 1-469)
# T8 sequence: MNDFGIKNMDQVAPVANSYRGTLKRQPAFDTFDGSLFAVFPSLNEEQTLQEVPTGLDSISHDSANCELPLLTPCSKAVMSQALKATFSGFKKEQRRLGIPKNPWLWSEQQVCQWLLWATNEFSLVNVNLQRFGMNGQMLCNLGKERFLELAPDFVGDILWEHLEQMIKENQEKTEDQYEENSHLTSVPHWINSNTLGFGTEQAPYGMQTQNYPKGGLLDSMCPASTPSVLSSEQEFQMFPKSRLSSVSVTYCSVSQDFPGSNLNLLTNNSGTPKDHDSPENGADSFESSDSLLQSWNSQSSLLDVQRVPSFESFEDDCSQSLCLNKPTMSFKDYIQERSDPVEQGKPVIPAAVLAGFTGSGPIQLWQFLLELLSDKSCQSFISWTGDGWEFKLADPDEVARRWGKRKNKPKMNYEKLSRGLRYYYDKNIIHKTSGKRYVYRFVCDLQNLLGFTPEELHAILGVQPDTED
# Outline: as §1
# ETV7 = molecular target: T9, ETV7 (Homo sapiens, UniProt Q9Y603 1-341)
# T9 sequence: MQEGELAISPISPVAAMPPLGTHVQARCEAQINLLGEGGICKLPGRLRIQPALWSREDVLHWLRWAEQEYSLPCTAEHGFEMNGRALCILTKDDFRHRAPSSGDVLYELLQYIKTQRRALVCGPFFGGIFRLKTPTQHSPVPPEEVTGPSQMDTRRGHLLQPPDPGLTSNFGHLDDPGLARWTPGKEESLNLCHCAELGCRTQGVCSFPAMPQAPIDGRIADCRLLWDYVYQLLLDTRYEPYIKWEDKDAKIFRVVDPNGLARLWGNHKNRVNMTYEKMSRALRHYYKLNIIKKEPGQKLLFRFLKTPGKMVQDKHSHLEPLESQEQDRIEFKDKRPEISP
# Outline: as §1
# ETV3 = molecular target: T10, ETV3 (Homo sapiens, UniProt P41162-2 1-143)
# T10 sequence: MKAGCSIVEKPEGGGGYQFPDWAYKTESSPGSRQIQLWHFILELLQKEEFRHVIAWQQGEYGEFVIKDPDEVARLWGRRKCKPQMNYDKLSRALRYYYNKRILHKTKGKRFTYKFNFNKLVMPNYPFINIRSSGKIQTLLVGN
# Outline: as §1
# ETV6 = ETV6 (Homo sapiens, UniProt P41212 1-452)
# Outline: as §1
# SPIB, sequence (Q01892 whole entry): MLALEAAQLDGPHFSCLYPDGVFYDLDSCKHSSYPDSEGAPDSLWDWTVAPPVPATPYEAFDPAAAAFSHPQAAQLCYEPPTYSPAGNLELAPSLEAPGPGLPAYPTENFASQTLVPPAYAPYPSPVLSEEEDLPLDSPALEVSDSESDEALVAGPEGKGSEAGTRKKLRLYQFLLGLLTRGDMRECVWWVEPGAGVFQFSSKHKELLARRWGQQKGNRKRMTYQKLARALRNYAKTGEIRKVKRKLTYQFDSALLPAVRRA
# ETV5, sequence (P41161 whole entry): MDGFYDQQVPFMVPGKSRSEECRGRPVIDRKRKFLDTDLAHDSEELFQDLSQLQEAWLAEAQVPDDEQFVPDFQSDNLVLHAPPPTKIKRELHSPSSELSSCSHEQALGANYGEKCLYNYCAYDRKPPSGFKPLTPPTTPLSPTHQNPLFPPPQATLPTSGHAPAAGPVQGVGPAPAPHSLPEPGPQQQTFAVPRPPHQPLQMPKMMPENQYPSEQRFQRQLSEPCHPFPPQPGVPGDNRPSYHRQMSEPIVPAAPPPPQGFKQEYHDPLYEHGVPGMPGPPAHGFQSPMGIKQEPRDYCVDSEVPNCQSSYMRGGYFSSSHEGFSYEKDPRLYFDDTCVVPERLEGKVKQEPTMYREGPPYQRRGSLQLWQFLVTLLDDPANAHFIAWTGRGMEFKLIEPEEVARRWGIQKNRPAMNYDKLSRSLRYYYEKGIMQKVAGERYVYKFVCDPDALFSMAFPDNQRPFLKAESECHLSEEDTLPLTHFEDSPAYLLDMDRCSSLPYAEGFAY
# ELF4, sequence (Q99607 whole entry): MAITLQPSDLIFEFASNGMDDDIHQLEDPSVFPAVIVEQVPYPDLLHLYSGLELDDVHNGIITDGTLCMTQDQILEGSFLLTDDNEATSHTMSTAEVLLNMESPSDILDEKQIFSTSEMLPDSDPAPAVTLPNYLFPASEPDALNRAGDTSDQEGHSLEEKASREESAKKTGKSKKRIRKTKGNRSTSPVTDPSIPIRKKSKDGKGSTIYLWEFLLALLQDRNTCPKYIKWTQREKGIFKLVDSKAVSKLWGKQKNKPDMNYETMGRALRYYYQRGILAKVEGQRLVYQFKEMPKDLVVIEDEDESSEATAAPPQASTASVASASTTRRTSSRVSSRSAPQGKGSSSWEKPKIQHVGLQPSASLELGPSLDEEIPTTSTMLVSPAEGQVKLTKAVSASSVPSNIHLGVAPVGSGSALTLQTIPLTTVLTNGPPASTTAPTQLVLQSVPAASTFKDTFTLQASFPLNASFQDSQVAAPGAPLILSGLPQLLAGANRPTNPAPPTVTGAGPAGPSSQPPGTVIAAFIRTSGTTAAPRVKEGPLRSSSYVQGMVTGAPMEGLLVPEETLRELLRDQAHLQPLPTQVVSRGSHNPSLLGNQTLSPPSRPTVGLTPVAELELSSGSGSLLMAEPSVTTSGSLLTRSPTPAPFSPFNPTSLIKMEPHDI
# ETV1, sequence (P50549 whole entry): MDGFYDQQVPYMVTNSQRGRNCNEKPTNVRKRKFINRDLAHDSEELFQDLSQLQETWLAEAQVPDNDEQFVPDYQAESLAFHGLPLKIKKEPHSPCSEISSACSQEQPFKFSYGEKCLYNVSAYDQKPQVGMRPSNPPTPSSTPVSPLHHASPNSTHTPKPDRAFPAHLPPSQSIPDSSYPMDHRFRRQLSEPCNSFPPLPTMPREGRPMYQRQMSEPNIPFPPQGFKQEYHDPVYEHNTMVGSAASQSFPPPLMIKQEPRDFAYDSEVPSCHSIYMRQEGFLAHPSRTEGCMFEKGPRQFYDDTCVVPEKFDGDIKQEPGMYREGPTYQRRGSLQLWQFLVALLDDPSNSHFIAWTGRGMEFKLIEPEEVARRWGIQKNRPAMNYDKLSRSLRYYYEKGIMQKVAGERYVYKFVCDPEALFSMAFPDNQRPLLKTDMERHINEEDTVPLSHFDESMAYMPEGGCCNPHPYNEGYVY
# ELF1, sequence (P32519 whole entry): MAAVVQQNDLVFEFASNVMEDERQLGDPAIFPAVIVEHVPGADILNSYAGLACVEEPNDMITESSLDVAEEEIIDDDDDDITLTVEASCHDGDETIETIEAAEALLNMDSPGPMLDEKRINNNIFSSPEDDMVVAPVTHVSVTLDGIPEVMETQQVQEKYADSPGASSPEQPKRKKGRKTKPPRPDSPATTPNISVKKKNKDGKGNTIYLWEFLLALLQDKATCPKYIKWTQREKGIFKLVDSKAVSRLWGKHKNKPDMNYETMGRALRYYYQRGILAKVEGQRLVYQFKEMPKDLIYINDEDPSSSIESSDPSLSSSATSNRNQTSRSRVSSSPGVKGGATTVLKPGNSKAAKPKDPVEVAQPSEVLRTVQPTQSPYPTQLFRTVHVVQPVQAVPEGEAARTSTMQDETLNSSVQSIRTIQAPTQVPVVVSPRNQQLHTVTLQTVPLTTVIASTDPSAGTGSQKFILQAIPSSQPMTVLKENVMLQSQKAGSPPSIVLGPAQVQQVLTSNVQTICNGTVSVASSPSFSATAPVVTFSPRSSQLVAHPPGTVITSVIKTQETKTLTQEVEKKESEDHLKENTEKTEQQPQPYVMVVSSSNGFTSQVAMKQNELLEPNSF
# ETV6, sequence (P41212 whole entry): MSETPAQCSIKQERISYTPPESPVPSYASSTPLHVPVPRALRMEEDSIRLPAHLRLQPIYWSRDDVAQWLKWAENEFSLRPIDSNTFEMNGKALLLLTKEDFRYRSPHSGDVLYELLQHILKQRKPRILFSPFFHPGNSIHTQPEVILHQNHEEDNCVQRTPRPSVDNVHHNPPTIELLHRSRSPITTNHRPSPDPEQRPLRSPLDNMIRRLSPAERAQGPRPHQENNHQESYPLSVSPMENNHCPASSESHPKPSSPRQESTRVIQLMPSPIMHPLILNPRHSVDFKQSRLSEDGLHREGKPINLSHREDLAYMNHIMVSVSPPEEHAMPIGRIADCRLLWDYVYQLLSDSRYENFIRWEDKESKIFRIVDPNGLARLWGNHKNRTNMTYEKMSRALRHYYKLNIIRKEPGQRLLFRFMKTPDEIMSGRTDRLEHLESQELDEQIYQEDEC
sequence,measurement,setting,value
AGTGTC,binding signal,FLI1,"1.01 fold enrichment (6-mer frequency, TF over GST control)"
same,binding signal,ELK1,"1.07 fold enrichment (6-mer frequency, TF over GST control)"
same,binding signal,GABPA,"1.07 fold enrichment (6-mer frequency, TF over GST control)"
same,binding signal,ERG,"1.08 fold enrichment (6-mer frequency, TF over GST control)"
same,binding signal,ELF1,"1.06 fold enrichment (6-mer frequency, TF over GST control)"
same,binding signal,EHF,"1.14 fold enrichment (6-mer frequency, TF over GST control)"
same,binding signal,SPI1,"1.16 fold enrichment (6-mer frequency, TF over GST control)"
same,binding signal,SPIB,"1.01 fold enrichment (6-mer frequency, TF over GST control)"
same,binding signal,ETV5,"1.06 fold enrichment (6-mer frequency, TF over GST control)"
same,binding signal,ELF4,"1.07 fold enrichment (6-mer frequency, TF over GST control)"
same,binding signal,ETV2,"1.02 fold enrichment (6-mer frequency, TF over GST control)"
same,binding signal,ELF3,"1.11 fold enrichment (6-mer frequency, TF over GST control)"
same,binding signal,ETV1,"1.02 fold enrichment (6-mer frequency, TF over GST control)"
same,binding signal,ETS2,"1.09 fold enrichment (6-mer frequency, TF over GST control)"
same,binding signal,ETV7,"1.16 fold enrichment (6-mer frequency, TF over GST control)"
same,binding signal,ETV3,"1.07 fold enrichment (6-mer frequency, TF over GST control)"
same,binding signal,ETV6,"1.01 fold enrichment (6-mer frequency, TF over GST control)"
